Among all 5,500 compounds or so, about 2,000 (36%) were called active. Roughly 18% stayed inconclusive and do not appear here. Rule as the data show it: active = normalized growth mostly below about 0.91 (no sharp cut-off); inconclusive = no clear call, values can overlap the other calls; inactive = mostly above about 0.92. The list shows a part of the results.
Assay: chemical genetic growth profiling, strain panel (AID 1159580);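 also: tested at 20 µM; growth read once vehicle control cultures reached saturation at 30 °C; 1 = growth at the plate median or of vehicle wells; lower values mean less growth of the strain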
Conditions: growth OD

Measured: normalized growth

NC(N)=NS(=O)(=O)c1ccc(N)cc1
inactive: S. cerevisiae deletion strains, locus YJR066W, strain TOR1, hits give low values 0.909 | S. cerevisiae deletion strains, locus YKL009W, strain mrt4, hits give low values 0.993 | S. cerevisiae deletion strains, locus YKL068W, hits give low values 1 | S. cerevisiae deletion strains, locus YKL085W, strain MDH1 (second series), hits give low values 1.02 | S. cerevisiae deletion strains, locus YKL085W, strain MDH1, hits give low values 1.02 | S. cerevisiae deletion strains, locus YKL160W, strain elf1, hits give low values 0.996 | S. cerevisiae deletion strains, locus YKL190W, strain CNB1, hits give low values 1.01 | S. cerevisiae deletion strains, locus YKR001C, strain vps1, hits give low values 1.01 | S. cerevisiae deletion strains, locus YKR026C, strain gcn3, hits give low values 0.955 | S. cerevisiae deletion strains, locus YKR091W, strain srl3, hits give low values 0.991 | S. cerevisiae deletion strains, locus YLL001W, strain dnm1, hits give low values 0.998 | S. cerevisiae deletion strains, locus YLL026W, hits give low values 0.991 | S. cerevisiae deletion strains, locus YLL041C, strain sdh2, hits give low values 0.973 | S. cerevisiae deletion strains, locus YLR027C, strain aat2, hits give low values 0.974 | S. cerevisiae deletion strains, locus YLR039C, strain RIC1, hits give low values 1.02 | S. cerevisiae deletion strains, locus YLR058C, strain SHM2, hits give low values 1.02 | S. cerevisiae deletion strains, locus YLR102C, strain apc9, hits give low values 0.986 | S. cerevisiae deletion strains, locus YLR113W, strain HOG1, hits give low values 0.967 | S. cerevisiae deletion strains, locus YLR221C, strain rsa3, hits give low values 0.984 | S. cerevisiae deletion strains, locus YLR258W, strain gsy2, hits give low values 0.998 | S. cerevisiae deletion strains, locus YLR262C, strain YPT6 (second series), hits give low values 0.984 | S. cerevisiae deletion strains, locus YLR262C, strain YPT6, hits give low values 1.03 | S. cerevisiae deletion strains, locus YLR268W, strain sec22, hits give low values 0.996 | S. cerevisiae deletion strains, locus YLR320W, strain mms22, hits give low values 0.992 | S. cerevisiae deletion strains, locus YLR330W, strain CHS5, hits give low values 1.01 | S. cerevisiae deletion strains, locus YLR342W, strain FKS1 (second series), hits give low values 1.01 | S. cerevisiae deletion strains, locus YLR342W, strain FKS1, hits give low values 0.977 | S. cerevisiae deletion strains, locus YLR357W, strain rsc2, hits give low values 0.986 | S. cerevisiae deletion strains, locus YLR370C, strain arc18, hits give low values 0.981 | S. cerevisiae deletion strains, locus YLR371W, strain rom2, hits give low values 0.993 | S. cerevisiae deletion strains, locus YLR384C, strain iki3, hits give low values 0.995 | S. cerevisiae deletion strains, locus YLR418C, strain cdc73, hits give low values 0.994 | S. cerevisiae deletion strains, locus YML016C, strain PPZ1, hits give low values 1.01 | S. cerevisiae deletion strains, locus YML032C, strain rad52, hits give low values 0.987 | S. cerevisiae deletion strains, locus YML120C, strain ndi1, hits give low values 0.978 | S. cerevisiae deletion strains, locus YML124C, strain tub3, hits give low values 0.992 | S. cerevisiae deletion strains, locus YMR058W, strain fet3, hits give low values 0.984 | S. cerevisiae deletion strains, locus YMR078C, strain ctf18, hits give low values 0.997 | S. cerevisiae deletion strains, locus YMR125W, strain sto1, hits give low values 0.966 | S. cerevisiae deletion strains, locus YMR129W, hits give low values 0.997 | S. cerevisiae deletion strains, locus YMR205C, strain PFK2, hits give low values 1 | S. cerevisiae deletion strains, locus YMR223W, strain ubp8, hits give low values 0.996 | S. cerevisiae deletion strains, locus YMR231W, strain pep5, hits give low values 1 | S. cerevisiae deletion strains, locus YMR307W, strain GAS1, hits give low values 1.03 | S. cerevisiae deletion strains, locus YNL067W, strain RPL9B, hits give low values 1.03 | S. cerevisiae deletion strains, locus YNL071W, strain lat1, hits give low values 0.986 | S. cerevisiae deletion strains, locus YNL128W, strain TEP1, hits give low values 1.03 | S. cerevisiae deletion strains, locus YNL153C, strain GIM3, hits give low values 1.04 | S. cerevisiae deletion strains, locus YNL183C, strain NPR1, hits give low values 0.918 | S. cerevisiae deletion strains, locus YNL209W, strain ssb2, hits give low values 0.993 | S. cerevisiae deletion strains, locus YNL233W, strain BNI4, hits give low values 1.03 | S. cerevisiae deletion strains, locus YNL248C, strain rpa49, hits give low values 0.972 | S. cerevisiae deletion strains, locus YNL250W, strain rad50, hits give low values 0.987 | S. cerevisiae deletion strains, locus YNL271C, strain bni1, hits give low values 0.985 | S. cerevisiae deletion strains, locus YNL298W, strain CLA4, hits give low values 0.994 | S. cerevisiae deletion strains, locus YNL307C, strain MCK1, hits give low values 0.987 | S. cerevisiae deletion strains, locus YNL322C, strain KRE1 (second series), hits give low values 0.967 | S. cerevisiae deletion strains, locus YNR049C, strain mso1, hits give low values 0.981 | S. cerevisiae deletion strains, locus YNR052C, strain pop2, hits give low values 0.986 | S. cerevisiae deletion strains, locus YOL006C, strain TOP1, hits give low values 1.09 | S. cerevisiae deletion strains, locus YOL012C, strain htz1 0.841 | S. cerevisiae deletion strains, locus YOL147C, strain pex11, hits give low values 0.992 | S. cerevisiae deletion strains, locus YOR001W, strain rrp6, hits give low values 0.986 | S. cerevisiae deletion strains, locus YOR061W, strain CKA2, hits give low values 1.02 | S. cerevisiae deletion strains, locus YOR069W, strain VPS5, hits give low values 1.01 | S. cerevisiae deletion strains, locus YOR070C, strain gyp1, hits give low values 0.979 | S. cerevisiae deletion strains, locus YOR080W, strain dia2, hits give low values 0.985 | S. cerevisiae deletion strains, locus YOR083W, strain WHI5, hits give low values 0.979 | S. cerevisiae deletion strains, locus YOR106W, strain vam3, hits give low values 0.976 | S. cerevisiae deletion strains, locus YOR136W, strain idh2, hits give low values 0.986 | S. cerevisiae deletion strains, locus YOR144C, strain elg1, hits give low values 0.99 | S. cerevisiae deletion strains, locus YOR184W, strain ser1, hits give low values 1.02 | S. cerevisiae deletion strains, locus YOR231W, strain MKK1, hits give low values 0.98 | S. cerevisiae deletion strains, locus YOR265W, strain rbl2, hits give low values 0.979 | S. cerevisiae deletion strains, locus YOR270C, strain vph1, hits give low values 0.973 | S. cerevisiae deletion strains, locus YOR290C, strain snf2, hits give low values 0.992 | S. cerevisiae deletion strains, locus YOR316C, strain cot1, hits give low values 0.993 | S. cerevisiae deletion strains, locus YPL051W, strain arl3, hits give low values 0.997 | S. cerevisiae deletion strains, locus YPL055C, strain LGE1, hits give low values 1.07 | S. cerevisiae deletion strains, locus YPL078C, strain atp4, hits give low values 0.994 | S. cerevisiae deletion strains, locus YPL106C, strain sse1, hits give low values 0.953 | S. cerevisiae deletion strains, locus YPL240C, strain hsp82, hits give low values 0.991 | S. cerevisiae deletion strains, locus YPL256C, strain CLN2, hits give low values 0.953 | S. cerevisiae deletion strains, locus YPR119W, strain clb2, hits give low values 0.994 | S. cerevisiae deletion strains, locus YPR141C, strain kar3, hits give low values 0.997 | S. cerevisiae deletion strains, locus YPR163C, strain tif3, hits give low values 0.997 | S. cerevisiae deletion strains, locus YPR167C, strain met16, hits give low values 0.993 | S. cerevisiae deletion strains, strain wtn01, hits give low values 0.988 | S. cerevisiae strains, strain wild type, hits give low values 1.02
